From PubChem
TRPML1 agonist – agonists of human TRPML1 channel; Q9GZU1; TRPML1-expressing cells, Ca2+ dye fluorescence, FDSS; activation, % (no concentration beside the values); actives 0.12% (n = 410,000); AID 624414; in the data active = activation above about 50%; inconclusive = mostly about 30% to 49%
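TRPML1-DL cells, Tet-induced overnight (~16 h, 37 degrees C), loaded 45-90 min at room temperature with Ca8 no-wash calcium dye plus quencher. FDSS fluorescence: 10 s baseline, compound pin-transfer, 110 s agonist read, then EC80 54-4 (4uM final) and 110 s antagonist read.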
TRPV1 ag – agonists of human vanilloid receptor 1 (TRPV1); Q8NER1; activation, % at 8.33 µM; TRPV1-expressing cells, Fluo-8 calcium influx, agonist mode; AID 540275; actives 0.19% (n = 320,000); in the data active = activation above about 80%; inconclusive = between about 30% and that limit
Target sequence (Q8NER1 whole entry, looked up): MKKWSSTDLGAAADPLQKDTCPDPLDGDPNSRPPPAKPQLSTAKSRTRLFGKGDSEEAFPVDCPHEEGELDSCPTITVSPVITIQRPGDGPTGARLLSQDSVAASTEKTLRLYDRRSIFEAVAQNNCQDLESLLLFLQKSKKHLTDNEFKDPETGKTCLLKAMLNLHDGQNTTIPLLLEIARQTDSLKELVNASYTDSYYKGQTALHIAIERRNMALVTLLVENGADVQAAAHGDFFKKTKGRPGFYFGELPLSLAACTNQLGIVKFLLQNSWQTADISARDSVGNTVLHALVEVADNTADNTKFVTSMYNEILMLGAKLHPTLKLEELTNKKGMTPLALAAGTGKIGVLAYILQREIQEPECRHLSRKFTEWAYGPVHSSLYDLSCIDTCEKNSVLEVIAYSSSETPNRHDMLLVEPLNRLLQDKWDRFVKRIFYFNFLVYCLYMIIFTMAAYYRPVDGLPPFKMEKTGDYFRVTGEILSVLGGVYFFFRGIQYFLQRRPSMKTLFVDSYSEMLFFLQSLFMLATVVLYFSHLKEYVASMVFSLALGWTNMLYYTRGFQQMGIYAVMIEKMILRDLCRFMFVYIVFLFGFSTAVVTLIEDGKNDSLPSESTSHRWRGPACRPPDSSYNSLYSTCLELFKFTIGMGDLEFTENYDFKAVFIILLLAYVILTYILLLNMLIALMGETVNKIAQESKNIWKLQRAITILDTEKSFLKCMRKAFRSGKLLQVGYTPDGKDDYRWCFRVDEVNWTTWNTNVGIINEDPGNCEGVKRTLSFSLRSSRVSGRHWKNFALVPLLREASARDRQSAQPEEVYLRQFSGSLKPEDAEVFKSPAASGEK
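TRPV1-expressing cells were cultured overnight at 35.5C and loaded with Fluo-8 calcium dye for 40 to 90 min at room temperature. After a 10 s baseline, compound was added and calcium influx was read kinetically for 3 min (ex 480/em 520 nm).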
KCNH2 WT inh – KCNH2 (human, wildtype) channel inhibition; Q12809; U2OS, BacMam KCNH2, thallium flux FluxOr; stronger effect = lower value; actives 0.37% (n = 340,000); activity change, % at 1.84 µM;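 active = maximum activity change below -70%; inconclusive = maximum activity change between -70% and -50%; inactive = maximum activity change above -50%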
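U2OS cells were transduced with wild-type KCNH2 virus (2.03 x 10^8 / mL) for 4 h at room temperature, then cultured overnight at 37 C. Thallium flux was read with FluxOr dye. Rate constants were normalized to DMSO controls.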
KCNH2 3.1 block – blocks the human KCNH2 3.1 channel isoform; U2OS KCNH2 3.1, thallium flux FluxOr; stronger effect = lower value; activity change, % (tested at about 1.8 µM); actives 0.95% (n = 340,000); AID 720553;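 active = maximum activity change below -70%; inconclusive = maximum activity change from -70% to -50%; inactive = maximum activity change above -50%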;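 also: thallium influx rate constant from kinetic fluorescence after stimulation buffer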
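Steps: virus added to U2OS suspension (4 h, RT, dark); medium with 10% FBS added, cells plated, 37 C overnight; FluxOr/Red40 loading buffer 45 min RT; stimulation buffer, 2 min kinetic read; rate constant normalized.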
TRPV1 PAM – human TRPV1 potentiation | Q8NER1 | TRPV1-expressing cells, Fluo-8 calcium influx, capsaicin EC20 potentiation | potentiation, % at 8.33 µM | actives 0.02% (n = 320,000); in the data active = potentiation above about 80%; inconclusive = between about 30% and that limit
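TRPV1-expressing cells were cultured overnight at 35.5C and loaded with Fluo-8 calcium dye for 40 to 90 min at room temperature. After a 10 s baseline, compound was added and calcium influx was read kinetically for 3 min (ex 480/em 520 nm).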
TRPML1 blocker – human mucolipin-1 channel inhibition; Q9GZU1; TRPML1-inducible cells, Ca2+ dye fluorescence, FDSS; stronger effect = lower value; inhibition of EC80 agonist-evoked calcium signal; activity change, negative = inhibition, % (test concentration not listed); actives 0.02% (n = 390,000); in the data active = activity change below about -50%; inconclusive = between about -30% and that limit;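 also: stimulus is agonist 54-4 at its EC80 concentration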
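Tet-induced TRPML1-DL cells loaded with Ca8 no-wash calcium dye were read kinetically on FDSS. Compound addition was followed by EC80 agonist 54-4 (4 uM final); inhibition was read over 110 s.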
Numbers stand for hits; - = inactive; ? = inconclusive; . = no result shown. The list is not random: actives were taken first. Their share in the collection is about 1.3%.

SMILES	TRPML1 agonist	TRPV1 ag	KCNH2 WT inh	KCNH2 3.1 block	TRPV1 PAM	TRPML1 blocker
COc1cc(C(=S)N2CCN(c3ccccc3Cl)CC2)cc(O)c1O	-	-	-174	-75	-	-
CC(=O)c1ccc(Nc2nc(-c3sc(C)nc3C)cs2)cc1	-	.	-134	-	.	-
CC(C)C[C@H]1CN=C(Nc2ccccc2)N1CCCC1CCCC1	-	-	-92	-	-	-
Cc1nc2c(cnn2-c2ccccc2Cl)c(=O)n1-c1ccc(C(C)C)cc1	94.0	-	-	-	?	-
O=C(C[n+]1cccc(Cl)c1)c1ccc(O)c(O)c1	-	.	.	.	.	.
CC1=CC(C)(C)N(C(=O)CSc2ncn[nH]2)c2ccccc21	-	-	-	-78	-	-
C=C(C)C1CC=C(C)/C(=N/NC(=O)c2ccc(NC(=O)CC)cc2)C1 (configuration not stated)	-	-	-	-	-	-
Cc1ccc(-n2c(Cc3cccs3)nnc2SCC(=O)Nc2ccc(F)c(F)c2)cc1	-	-	-76.9	-	-	-
CCN(CC)c1ccc(NS(=O)(=O)c2ccc3c(c2)CCCN3C(C)=O)c(C)c1	-	.	.	.	.	-
O=C(COc1ccccc1[N+](=O)[O-])N1CCC(c2nc3ccccc3o2)CC1	-	.	.	.	.	-
CSc1cccc(NC(=O)c2ccc3c(c2)CCCN3S(C)(=O)=O)c1	-	.	.	.	.	-
O=C1C(=O)N(C2CCN(S(=O)(=O)c3ccccc3)CC2)CCN1Cc1ccccc1	-	.	.	.	.	-
CC(C)COc1ccc(CC(=O)NO)cc1	-	.	.	.	.	.
CCOc1ccc(NC(=O)c2ccc(F)c(S(=O)(=O)N3CCCC3)c2)cc1	-	.	-	-	.	-
c1ccc(CN2C3=NCCCN3c3ccccc32)cc1	-	-	-	-	?	-
CCn1c(SCC(=O)Nc2ccc3c(c2)OCCO3)nnc1-c1cccs1	-	-	-	-81.4	-	-
O=C(CCN1CCN(C(c2ccccc2)c2ccccc2)CC1)N/N=C/c1ccc(O)cc1	-	?	-	-79.5	-	-
Cc1ccc(NC(=O)Cn2ncn3c(cc4ccccc43)c2=O)cc1C	-	.	.	.	.	-
COc1cc(/C=C2/SC(=S)N(Cc3ccccc3)C2=O)ccc1OCC(=O)O	-	-	-	-	-	-
Cc1ccc(S(=O)(=O)NCc2cccnc2)c(C)c1	-	-	-	-71.3	-	-
CN(C)c1ccc(/C=C2\C(=O)/C(=C\c3ccc(N(C)C)cc3)c3ccccc32)cc1	-	.	.	.	.	.
CCOc1ccc(NC(=O)c2ccc3c(c2)CCN3S(=O)(=O)c2ccc(Cl)cc2)cc1	-	.	.	.	.	-
Clc1ccc(CN2C3=NCCCN3c3ccccc32)c(Cl)c1	-	-	-	-93.8	-	-
COc1cc2c(cc1OC)C(C)N(CCc1ccc(Cl)cc1)CC2 (configuration not stated)	-	.	-	-84	.	-
NC(=O)Cn1nnc(-c2ccc(CN3CCCCC3)cc2)n1	-	-	-	-82.2	-	-
SMILES	TRPML1 agonist	TRPV1 ag	KCNH2 WT inh	KCNH2 3.1 block	TRPV1 PAM	TRPML1 blocker
COc1ccc(N2CCN(c3cc(C)c4ccc(C)cc4n3)CC2)cc1	-	-	-73.7	-102.1	-	-
COC(=O)/C=C/c1ccc2c(c1)S(=O)(=O)N(C1CCCC1)[C@H]2CC(=O)OC	-	.	.	.	.	.
CCCn1c2ccccc2c2cnn(CC(=O)NCCCN(Cc3ccccc3)C(C)C)c(=O)c21	-	.	.	.	.	-
COc1cc(CNC(=O)CCCC/C=C/C(C)C)ccc1O	-	103	-	-	-	-
COC(=O)c1c(C(=O)OC)c(-c2ccc(F)cc2)n2c1CS(=O)C2 (configuration not stated)	-	-	-	-	-	-
CCOc1ccc(NC(=O)CN2CCN(CC(=O)Nc3cccc(F)c3)CC2)cc1	-	-	-	-85.0	-	-
CCc1ccc(CN(C)C(=O)CC2C(=O)NCCN2Cc2ccoc2)cc1 (configuration not stated)	-	-	-	-84.7	-	-
O=C(O)CCC(=O)N1CCc2cc(S(=O)(=O)N3CCN(c4ccc(F)cc4)CC3)ccc21	-	-	-	-101	-	-
CS(=O)(=O)c1cccc(C(=O)OCCCC(=O)c2ccccc2)c1	-	.	-	-	.	-
CC/C(=C\c1ccc(C(=O)OC)cc1)c1cc(OC)cc2oc3ccccc3c12	-	.	.	.	.	.
Cc1cccc(OCC(=O)Nc2cc(C)c(O)c(-c3nc4ccccc4o3)c2)c1	-	.	.	.	.	.
O=Nc1ccc(/C=C/c2ccnc3ccccc23)cc1	-	.	.	.	.	.
Cc1cccc(CNC(=O)c2ccc(NC(=O)N3CC(C)Sc4ccccc43)cc2)c1 (configuration not stated)	-	.	.	.	.	-
CCc1nnc(SCC(=O)Nc2ccc3c(c2)OCO3)n1CC	-	-	-205.4	.	-	-
Fc1ccc(C2CC(c3ccco3)n3ncnc3N2)cc1 (configuration not stated)	-	-	-130.5	-174.5	-	-
COc1ccc(CNC(=O)Cn2ccc3cc(S(=O)(=O)N4CCCCC4)ccc32)cc1OC	-	.	.	.	.	-
CCOC(=O)/C(=C/C=C1\Sc2cc(OCC)c(OCC)cc2N1CC)C(C)=O	77	?	-	-	-	-
COc1ccccc1N1CCN(C(=O)c2cnn(-c3ccc(C)c(C)c3)c2C2CCN(C(=O)OC(C)(C)C)CC2)CC1	59	.	.	.	.	-
O=C(CN1C2=NCCCN2c2ccccc21)c1ccc(Br)s1	-	-	-	-85.6	-	-
CC(C)(C)c1ccc(NC(=S)NCc2cccnc2)cc1	-	86.4	-	-	-	-
CCC(C)NC(=O)C1CCN(C(=O)c2cc3sccc3n2Cc2ccc(Cl)cc2)CC1 (configuration not stated)	-	.	.	.	.	-
OCC1(CCc2ccccc2)CCCN(C/C=C/c2ccccc2)C1 (configuration not stated)	-	-	-	?	?	-
CC1(C)CCC(=O)N2CC[C@H]3C[C@H](OC(=O)Nc4ccc5c(c4)OCO5)C[C@@H]1[C@H]32	-	-	-	-135.4	-	-
COC(=O)CN1C(c2cccc(Cl)c2)=Nc2ccc(Cl)cc2C1c1ccccc1 (configuration not stated)	-	-	-	-	-	-
Brc1ccc(CN2C3=NCCCN3c3ccccc32)cc1	-	-	-	-75.4	-	-
